Data on 98 compounds can be found in ChEMBL document CHEMBL4513216, “Probing the Open Global Health Chemical Diversity Library for Multistage-Active Starting Points for Next-Generation Antimalarials” (ACS Infect Dis, 2020).

Out of some 69,000 compounds screened, about 8,600 (12%) showed an effect of 50% or more. Many of the other results were omitted from the sample, so strong results are more common in it than they were.

This assay concerns Plasmodium berghei. Put plainly: Screen against P. berghei liver stage (PbLuc), transformed with Luciferase, at 10uM. The class given is functional, HepG2. Particulars: tested at 10 uM.
As to `CN(C)C(=O)c1ccc2ccc(N3CCN(CC4CC4)CC3)n2c1`, the INHIBITION was 38.3%. For `CCOC(=O)N1CC(=O)N(Cc2cccc(OC)c2OC)CC(O)C1` (stereo not drawn) the value was 0.284%; for `O=C(NCC(CO)Cc1ccc(Cl)cc1)c1ccncc1Cl` (stereo not drawn), 5.21%; for `c1cnn(CC2CN(c3ncnc4sccc34)CCO2)c1` (stereo not drawn), 45%. As for `CCOc1c(Br)cc(CNCCc2nnc3n2CCCCC3)cc1OC`, the figure is 55.4%; as for `COCc1nn(CC2CC2)c2c1CN(Cc1cncn1C)CC2`, -88.6%; as for `COCCN(Cc1cccnc1)S(=O)(=O)c1ccc(F)cc1C`, 26%. For `Cn1cc(CN(C(=O)c2ccc(O)c(Cl)c2)C2CC2)cn1` the value was 21.3%. Take `CCCS(=O)(=O)N1CCOCC2(CCN(c3ccccn3)C2)C1` (stereo not drawn): the INHIBITION amounted to 20.5%. Consider `O=C(NCc1ccccn1)[C@]12COC[C@H]1CN(Cc1ccccc1F)C2`, for which the INHIBITION amounted to -13.2%. As for `COCCN1CCN(c2cc(OC)ncn2)Cc2ccc(C)nc21`, the figure is 30.3%.

With `O=C(NCC1CC1)c1nc(COc2ccc3c(c2)OCO3)no1`, the INHIBITION is listed as -12.6%. As for `CN(C)c1cccc(C(=O)N2CCCc3cc(OC(F)(F)F)ccc32)c1`, the figure is 43.4%.

`Cc1cc(NC(=O)CN2CCn3c(nnc3C(C)C)C2)n(C)n1`: the INHIBITION is given as 22.2%. As for `CN(Cc1nccn1CC(F)(F)F)C(=O)c1ccc(F)c(F)c1`, the figure is -17.4%; as for `COCC(=O)N1CCC2(CCN(Cc3ccccn3)CC2)CC1`, 56.9%. Turning to `Cn1ccnc1SCCNc1nccc(C(F)(F)F)n1`, the INHIBITION amounted to -1.16%. For the compound `O=C(c1cc(-c2cn[nH]c2)nc2cc(F)ccc12)N1CCS(=O)(=O)CC1`, the INHIBITION was 79.9%. As for `COc1cccc(C(=O)NC(CC(=O)O)c2cccs2)c1OC` (stereo not drawn), the figure is -7.31%.

Consider `CCN(CC1CCCO1)C(=O)Nc1ccc(OC)c(C)c1` (stereo not drawn), for which the INHIBITION is -79.7%. For `CN(C)C(=O)CN1C[C@H]2CN(Cc3cccc(F)c3)C(=O)[C@H]2C1` the value was 25.2%; for `CC(C)[C@H](NC(=O)N1CCC(Cc2ccccc2)CC1)C(=O)O`, 31.3%; for `CCCOc1ccc(C2SCC(=O)Nc3c2c(=O)[nH]n3C(C)C)cc1` (stereo not drawn), 15.1%. For `NC(=O)C1CCN(Cc2csc(-c3ncccn3)n2)CC1` the value was 55.05%; for `O=C(NCc1ccc2c(c1)OCO2)Nc1cccnc1N1CCCC1`, -4.94%; for `CCOc1ccc(Cl)c(C(=O)N2CCN(C(=O)OC)CC2)n1`, -6.44%.

With `CC(=O)N1CCCN(C(=O)c2cnn(-c3ccccc3Cl)c2)CC1`, the INHIBITION came to 47%. For `Cc1nnc(N2CC[C@H]3C[C@@H](C(=O)NC4CCCC4)O[C@H]3C2)s1` the value was 61.4%; for `CCc1ccc(C(=O)N2CCC(c3nncn3CC)CC2)o1`, 28.1%. As for `COCC1c2c(cnn2C)CCN1Cc1ccc(C)cc1` (stereo not drawn), the figure is 31.7%; as for `CC1=Nc2c(c(=O)[nH]n2C(C)C)C(c2ccsc2)S1` (stereo not drawn), 30%. As for `Cc1cc(C)n(CC2CCCCN2CCC(=O)Nc2cc(C)on2)n1` (stereo not drawn), the figure is 12.7%; as for `CCCN(C)CC1CCN(c2ncc(Br)cn2)C1` (stereo not drawn), 68%. For `NC(=O)c1csc(C(=O)N2CCCC(n3cccn3)C2)c1` (stereo not drawn), the INHIBITION was 23.4%. On to `COCCNC(=O)Cn1c(-c2cccc(F)c2)nc(C)c(CCO)c1=O`, for which the INHIBITION is recorded as 7.22%. With `CN(Cc1nc(C(F)(F)F)cs1)C(=O)CCc1cccnc1`, the INHIBITION stood at -7.53%.

For the compound `Fc1ccc(F)c(CN2CCC(c3cc4ncccc4cn3)CC2)c1`, the INHIBITION was 63.8%. For `C[C@H](c1ccc(F)cc1)n1c(C2CCC2)n[nH]c1=O`, the INHIBITION came out at -6.59%. Regarding `Cn1cnc(S(=O)(=O)N2CCN(CC3CC3)c3ncccc3C2)c1`, the INHIBITION came out at -22.1%. Turning to `COCCN1CC2(CCCN(C(=O)CCCc3cccs3)C2)CCC1=O` (stereo not drawn), the INHIBITION was 25.1%.

In the case of `COCCNC(=O)NC(=O)CNc1c(F)cccc1N1CCCC1`, the INHIBITION was determined as -32.5%. Take `CC(C)(C)C(=O)NCCC(=O)NCCc1ccn(-c2ccccc2)n1`: the INHIBITION is 23.4%. As for `CCN(CC)S(=O)(=O)N(C)Cc1ccc2c(c1)OCCO2`, the figure is -85%. As for `Cc1nnc(C2CCN(c3ccccc3)CC2)o1`, the INHIBITION came to 16.5%.

Turning to `CN(C)C(=O)N1CC(C(=O)NCC2CC2)C2(CCOCC2)C1` (stereo not drawn), the INHIBITION is reported as 36.7%. For `COc1ccccc1CNC(=O)C[S+]([O-])Cc1cc(C)on1` (stereo not drawn) the value was -9.19%; for `CC(C)N1CCCC2(CCN(C(=O)COCC(F)(F)C(F)F)C2)C1=O` (stereo not drawn), 50.2%; for `COc1ccc(-c2noc(C3=NN(C)C(=O)CC3)n2)cc1OC`, -17.8%.

With `NCCC(=O)N1CCC2(CC1)CN(C(=O)c1ccc(Cl)cc1)CCO2`, the INHIBITION was 16.8%.

Consider `Cc1c(C(=O)N2CCCC(C(=O)c3nccn3C)C2)c[nH]c(=O)c1C#N` (stereo not drawn), for which the INHIBITION was 25.1%. For `Cc1ccc(C(=O)NCCS(=O)(=O)N2CCSCC2)o1` the value was 44.9%. As for `CC(=O)N1CCCN(C(=O)NCCOc2ccc3c(c2)OCO3)CC1`, the figure is -31.8%. As for `Cc1cc(C)c2c(N3CCC(C(=O)N4CCOCC4)CC3)ncnc2n1`, the figure is 30.9%; as for `CN(C)c1nccnc1C1CCN(C(=O)C2(C)CCCCN2C)CC1` (stereo not drawn), 28.6%; as for `Cc1noc(C)c1C(=O)N1Cc2ncn(C)c2C(COCC2CC2)C1` (stereo not drawn), 58.4%. As for `O=C(C1CCCC1)N1CC2(CCNC2)OCc2ccccc21` (stereo not drawn), the INHIBITION is 11%. For `CN(C)C(=O)COC[C@]12COC[C@H]1CN(CC1CCC1)C2` the value was -11.1%; for `COc1ccc2nnc(CCCC(=O)NCc3ccccc3F)n2n1`, -6.09%; for `COCCN1C[C@@H]2CC[C@H]1CN(C(=O)c1ccc(Cl)cc1)C2`, 66.1%. `CC1CCCN(CCNC(=O)c2ccn(-c3ccccc3)n2)C1` (stereo not drawn): the INHIBITION was found to be 29.4%. For `CC(C)=CCN1C[C@@H]2CC[C@H]1CN(CCC(=O)NCc1ccco1)C2` the value was 29.7%. As for `Cc1noc(C)c1CCC(=O)N1CCn2cccc2C1C` (stereo not drawn), the figure is -19.7%; as for `Cc1noc(C)c1-c1cccc(CC2CCN(C(=O)c3cc[nH]n3)C2)n1` (stereo not drawn), 46.1%; as for `CN(C)CCNC(=O)c1cc(-c2cnc(N3CCCC3)nc2)cn1C`, 63.7%. As for `O=C(c1ccc(=O)[nH]n1)N1CCCC(O)(CN2CCC(F)(F)CC2)CC1` (stereo not drawn), the figure is -18.8%.

For the compound `CS(=O)(=O)c1cnc(C2CCCC2)nc1C1CCCNC1` (stereo not drawn), the INHIBITION came to 16.5%.

With `O=C(CC1C=CCC1)N1CCc2ncnc(NCc3ccon3)c2CC1` (stereo not drawn), the INHIBITION is 34.5%. For `CN1CC(=O)N(c2ccccc2)CC12CCN(Cc1cccnc1)C2` (stereo not drawn) the value was 8.47%; for `Fc1cnc(N2C[C@@H]3COC[C@]3(COc3ccccn3)C2)nc1`, 43.1%. For `CCCc1nc(C(C)(C)NC(=O)C2CC(=O)N(C3CC3)C2)no1` (stereo not drawn) the value was 40%; for `NCc1ccc(OC(F)F)cc1OC(F)F`, 74%; for `CCSc1cc(C(=O)NCC(C)(C)N(C)C)ccn1`, 15.7%. As for `Cc1ccc(NC(=O)[C@@H]2C[C@H](C(=O)O)CN(Cc3sccc3C)C2)cn1`, the figure is 29.4%; as for `COc1cccc(NC(=O)N2CC[C@@H]3CN(C)S(=O)(=O)[C@@H]3CC2)c1`, 55.4%. Regarding `CCn1ncc2c1C(COCC1CC1)CN(c1ccncn1)C2` (stereo not drawn), the INHIBITION was -15.1%. As for `Cc1ccc(NC2CCN(C(=O)Cc3c(C)noc3C)CC2)nn1`, the figure is 28.38%; as for `CCc1nc2c(c(NC3CC3)n1)CCN(C(=O)Cc1nonc1C)CC2`, 19.5%.

As for `COc1cc(C(=O)NC(C)(C)CN2CCN(C)CC2)c2ccccc2n1`, the INHIBITION is listed as 28.05%. As for `C[C@@]1(O)CCN(C2CCOCC2)C[C@H]1n1ccc(=O)[nH]c1=O`, the figure is 10.95%. As for `CC/C=C(\C)CN1CCC(CNC(=O)c2c[nH]c(=O)c(Cl)c2)C1` (stereo not drawn), the figure is 63.8%; as for `CCC1=N[C@@]2(CC[C@@H]3CN(Cc4ccc(Cl)cc4)C[C@@H]32)C(=O)N1`, 35.3%. As for `CCOCC(=O)Nc1cccc(Oc2ccccn2)c1`, the figure is -13.4%; as for `CC(=O)N1CCN(Cc2ccccn2)CC2(CC(=O)N(C)C2)C1` (stereo not drawn), 14.1%; as for `CC(C)C(NC(=O)Nc1ccc(F)cc1)C(=O)N(C)C` (stereo not drawn), 18.7%. With `Fc1ccc(C2(c3noc(CCN4CCCCO4)n3)CCOC2)cc1` (stereo not drawn), the INHIBITION came out at -23.4%. In the case of `O=C(CCc1ccccc1F)NS(=O)(=O)c1ccc2c(c1)OCCO2`, the INHIBITION was 50.3%. As to `O=C1CCCC2=Nc3nonc3NC(c3cccc(F)c3F)C12` (stereo not drawn), the INHIBITION is 4.66%.

Turning to `O=C(NCc1cccnc1N1CCCCC1)c1cccs1`, the INHIBITION is 7.12%. In the case of `Cc1n[nH]c(C2CN(C(=O)c3cc(C4CC4)on3)CCO2)n1` (stereo not drawn), the INHIBITION is 49.2%. As for `CS(=O)(=O)c1cn[nH]c1C1CCCCN1C(=O)c1ccsc1` (stereo not drawn), the figure is -69.5%; as for `CCN1C(=O)C2(CCOCC2)c2cc(NC(=O)COC)ccc21`, -19.8%. `N[C@H]1CN(C(=O)c2ccc(Cl)cc2O)C[C@@H]1C1CC1`: the INHIBITION is on record as 61%.

As to `COc1ccc(CC(=O)N2CCC(Nc3ccc(C)nn3)CC2)cc1`, the INHIBITION was determined as -16%. As for `c1cc(CN2CCCC(c3noc(C4CC4)n3)C2)no1` (stereo not drawn), the INHIBITION stood at 51.6%. As for `Cc1cc(C(F)(F)F)c2c(C3CCN(S(=O)(=O)N(C)C)CC3)noc2n1`, the figure is 60.8%; as for `CN(C)c1ccnc(C2CCCN2)n1` (stereo not drawn), 10.45%.

As for `CC(C)CCN(C(=O)c1cccc(NC(N)=O)c1)C1CC1`, the INHIBITION was determined as 12.4%. As for `Cc1ccc(NC2CCN(C(=O)C(C(C)C)n3cncn3)CC2)nn1` (stereo not drawn), the figure is 31.2%.
